TDP1 cell CPT: growth inhibition of DT40 Tdp1-/-;hTDP1 cells with camptothecin (screen for TDP1 inhibitors). chicken DT40 Tdp1-/-;hTDP1 cells + 20 nM CPT, ATP luminescence, 48 h. hit rate 12% among 420,000. Potency, µM (titrated, usually from 46.2 µM), inactives show top-dose activity change, negative = growth inhibition, usual class: inhibitors; further: nearly all actives have a fitted effect of over 55% in size
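Cell growth measured by CellTiter-Glo luminescence after a minimum 48 h, 37 C compound exposure with 20 nM CPT in Tdp1-knockout DT40 cells stably expressing hTDP1, seeded 400/well; qHTS titration format.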
HT1080-NT tox: kills 2HG-producing HT-1080-NT fibrosarcoma cells | HT-1080-NT fibrosarcoma viability, CellTiter-Glo ATP luminescence, 48 h | Potency, µM (doses to about 46.1 µM), for the others: top-dose activity, negative = less viability, actives largely listed as cytotoxic | hit rate 1.6% among 360,000 | AID 686970;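 further: NT is the 2HG producing partner of a matched IDH1 knockdown line; 0% = DMSO-treated cells and -100% = media-only wells without cells; nearly all actives have a fitted effect of over 55% in size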
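Toxicity toward the 2HG-producing NT line was scored as %Activity, normalised to DMSO and no-cell wells, from CellTiter-Glo luminescence after 48 hours' treatment.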
KB-V1 MDR tox: KB-V1 MDR subline cytotoxicity | KB-V1 MDR cells viability, CellTiter-Glo, 72 h | Potency, µM (series often up to 46.1 µM), usual class: cytotoxic | hit rate 3.4% among 400,000; further: nearly all actives have a fitted effect of over 60% in size
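Following 72 h at 37 degrees C with compound, KB-V1 cell viability was read by CellTiter-Glo luminescence, medium being phenol-red-free DMEM plus 10% FBS; concentration-response parameters came from normalized, curve-fitted qHTS data.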
KB-3-1 tox: kills parental KB-3-1 adenocarcinoma cells; KB-3-1 viability, CellTiter-Glo ATP luminescence, 72 h; Potency, µM (titrated, usually from 46.1 µM), hits mostly cytotoxic; hit rate 1.4% among 400,000; AID 1347075; further: nearly all actives have a fitted effect of over 60% in size
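Cytotoxicity measured as CellTiter-Glo luminescence after 72 h at 37 C. Compound titrations were pinned onto drug-naive KB-3-1 parental adenocarcinoma cells grown in DMEM with 10% FBS, and normalized data fitted to concentration-response curves.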
HT1080 IDH1KD tx: kills HT-1080 cells with IDH1 knockdown; HT-1080 IDH1 knockdown viability, ATP luminescence, 48 h; hit rate 2% among 360,000; Potency, µM (highest dose often 46.1 µM), inactives show at the top dose activity, negative = toxicity, actives largely listed as cytotoxic;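 further: 0% = DMSO wells and -100% = cell-free medium wells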
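% activity derives from luminescence (CellTiter-Glo), normalised to DMSO and no-cell wells. HT-1080-IDH1KD cells, 750/well, had 48 h compound exposure at 37 °C.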
TDP1 cell noCPT: qHTS for Inhibitors of human tyrosyl-DNA phosphodiesterase 1 (TDP1): qHTS in cells in absence of CPT | DT40 Tdp1-/- hTDP1 cells, no CPT, ATP luminescence, 48 h | Potency, µM (titrated, usually from 46.2 µM), for inactives: top-dose activity change, negative = growth inhibition, hits mostly inhibitors | hit rate 15% among 420,000 | AID 686978, 2013; further: nearly all actives have a fitted effect of over 55% in size
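Growth kinetics read by CellTiter-Glo luminescence after ≥48 hr at 37 °C. Cells: DT40 Tdp1-/- stably carrying human TDP1, 400 per well, compound exposure in the absence of CPT (DMSO vehicle).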
* marks the source's active call; other numbers are inactive results; i = inactive; u = inconclusive; x = no result given. Compounds with a hit are over-represented: about 19% of the library has one in this group of screens. The call rests on the fitted dose curve; in most records, active means well fitted curve in the direction sought with a large enough effect; inconclusive means small, poorly fitted or top-dose-only effect, or another doubt; inactive means no such curve, though single readings can be large; an effect the other way counts as inactive or inconclusive. Unless noted, on the % scale 0 is the no-effect control and ±100 the full control effect; potency means the concentration at half of the fitted maximal effect.

SMILES	TDP1 cell CPT	HT1080-NT tox	KB-V1 MDR tox	KB-3-1 tox	HT1080 IDH1KD tx	TDP1 cell noCPT
CCOC(=O)c1c(C)[nH]c(C(=O)COC(=O)CSCC(=O)N(CC)CC)c1C	-14.4%	1.5%	u	u	0.5%	0.9%
O=C(Nc1nnc(-c2ccc3c(c2)CCCC3)o1)C1CCCCC1	14.6µM*	-0.5%	u	i	5.9%	u
CN(C)Cc1ccccc1-c1cncnc1NCc1ccccc1	1.4%	x	x	x	x	-24.5%
COc1cccc(CN(C)C(=O)CNC(=O)c2cccs2)c1OC	4.2%	6.7%	u	i	11.4%	-2.1%
COc1ccc(-c2nc3n(n2)C(c2ccc(OC)cc2)C(C(=O)Nc2cccnc2)=C(C)N3)cc1 (stereo not drawn)	-11.0%	x	i	i	x	-15.3%
Cc1n(CC(=O)c2ccc(F)cc2)c2ccccc2[n+]1C	3.8%	-3.7%	i	u	-6.9%	-0.6%
O=C(Nc1ccccc1[N+](=O)[O-])OCC=Cc1ccccc1	1.0%	-0.8%	i	i	17.6%	u
Cc1cc(C)nc(N/N=C/c2cccc3ccccc23)n1	u	14.0%	18.4µM*	i	3.6%	u
Cc1cccc(OCC(=O)Nc2ccc(Cl)c(-c3nc4ccccc4[nH]3)c2)c1	u	x	i	i	x	u
O=C(COc1ccc(-c2ccccc2)cc1)N/N=C/c1cccnc1	u	-11.1%	i	i	-9.4%	u
Cc1nn(-c2ccc(N3CCCC3)nn2)c(C)c1CCC(=O)N1CCN(c2ccc(F)cc2)CC1	14.6µM*	x	x	x	x	u
Cc1cc(C(F)(F)F)n2nc(-c3cnn(C)c3C(F)(F)F)c(Br)c2n1	u	-2.0%	i	i	-12.8%	-23.1%
Cc1ccc(C2CC(=O)NC(SCC(=O)Nc3nccs3)=C2C#N)cc1 (stereo not drawn)	-11.4%	-2.9%	i	i	-3.1%	-25.7%
CN(C)CCCN(C(=O)c1ccc(S(=O)(=O)N2CCCCCC2)cc1)c1nc2c(F)cccc2s1	u	-4.7%	i	i	-2.4%	-25.5%
COc1ccc(C)cc1N(CC(=O)N/N=C/c1ccc2c(c1)OCO2)S(C)(=O)=O	12.9%	5.0%	i	i	4.2%	1.6%
CC(C)CNC(=O)NC(=O)CSc1nc2ccccc2n1CC(C)C	u	-15.7%	i	i	-17.5%	23.1µM*
CCOc1ccc(-n2c(C)nc3cc(C(=O)NCCC4=CCCCC4)ccc32)cc1	18.4µM*	x	i	i	x	16.4µM*
CCOc1ccc(-n2cc(-c3ccccc3)c3c(NC4CCCC4)ncnc32)cc1	14.6µM*	x	x	x	x	13µM*
NS(=O)(=O)c1ccc(CCNc2ncnc3c2cnn3-c2cccc(Cl)c2)cc1	u	x	i	i	x	u
Cc1ccc(S(=O)(=O)N2CCOCC2)cc1C(=O)N1CCc2ccccc21	-0.8%	-8.3%	i	i	-13.9%	u
CCc1ccc(Nc2n[n+](-c3ccccc3)c(-c3ccc(SC)cc3)s2)cc1	6.51µM*	u	i	u	u	6.51µM*
COc1ccccc1N1CCN(C(=O)c2ccc(-c3ccccc3)cc2)CC1	u	-23.6%	u	i	-10.6%	13µM*
Cc1ccc(S(=O)(=O)N2[C@@H](c3ccc(F)cc3)C(C(=O)O)=C[C@H]2CC2CCCC2)cc1	9.3%	-2.4%	i	i	-2.3%	2.0%
O=C(NC1CCC(CC2CCC(NC(=O)C(Cl)Cl)CC2)CC1)C(Cl)Cl (stereo not drawn)	-0.2%	3.3%	i	i	-0.9%	-44.4%
CCn1c(O)c(N=NC(=O)CNC(=O)Cc2ccccc2)c2ccccc21	-20.4%	2.8%	i	i	-3.7%	18.2%
SMILES	TDP1 cell CPT	HT1080-NT tox	KB-V1 MDR tox	KB-3-1 tox	HT1080 IDH1KD tx	TDP1 cell noCPT
COc1ccc2oc(-c3ccc(C)c(NC(=O)c4ccc5c(c4)OCCO5)c3)nc2c1	u	x	i	i	x	16.4µM*
CC(C)C[C@@H](CN1CCCC1CN1C(=S)NC[C@@H]1Cc1ccccc1)N1C[C@H](Cc2ccccc2)N(CC2CCCCCC2)C1=S (stereo partly drawn)	10.3µM*	-20.8%	u	i	-0.8%	u
COc1cccc(CN(C)C(=O)[C@@H](NC(=O)c2ccc(C)cc2)C(C)C)c1	20.6µM*	1.2%	i	i	-9.8%	20.6µM*
CCCCc1nnc(NC(=O)CN(C)S(=O)(=O)c2ccc(C)cc2)s1	0.4%	11.3%	i	i	1.2%	6.3%
COc1cccc(/C=C/c2nc(C#N)c(N(C)Cc3ccccc3)o2)c1	u	x	i	i	x	23.1µM*
COc1ccc(-c2nc3ccccc3o2)cc1NC(=O)COc1ccc(C(C)(C)C)cc1	u	x	x	x	x	16.4µM*
COc1cc(OC)cc(C(=O)NNC(=O)c2ccc3ccccc3n2)c1	5.17µM*	u	u	u	20.6µM*	5.17µM*
Cc1ccc2nc(SCC(=O)Nc3ccc4sc(C)nc4c3)c(C#N)cc2c1	u	4.5%	u	u	-2.8%	u
COc1ccc(C(=O)N/C(=C\c2cn(C)c3ccccc23)C(=O)N2CCN(C)CC2)cc1OC	u	0.7%	i	i	-2.9%	u
CC(=O)c1c(-c2ccccc2)[nH]c2ccccc12	13µM*	u	7.31µM*	u	u	13µM*
CCC(C)(C)NC(=O)C(c1ccc(C)cc1)N(Cc1cccnc1)C(=O)c1csnn1 (stereo not drawn)	-7.7%	1.0%	i	i	5.9%	-14.0%
COc1ccc(-c2cnc3c(NC(C)=O)cc(-c4cc(F)ccc4OC)cn23)cc1OC	5.17µM*	u	u	u	u	5.8µM*
Cc1c(-c2ccccc2)nc2ccccc2c1C(=O)NCc1cccs1	u	-5.4%	11.6µM*	i	-4.0%	16.4µM*
Cc1ccc(Oc2nnc(-c3ccccc3)c3ccccc23)cc1	20.6µM*	u	i	i	u	u
Cc1[nH]c2ccccc2c1C(=O)CN1CC(C)OC(C)C1 (stereo not drawn)	2.5%	6.1%	i	i	5.7%	-19.8%
O=C(NCc1ccc2c(c1)OCO2)c1c(-c2ccccc2)sc2ccccc12	u	-10.6%	u	i	-10.6%	u
COc1ccccc1OC1=NS(=O)(=O)c2ccccc21	20.6µM*	5.3%	i	i	10.6%	13µM*
c1ccc(CN2CCN(C(c3ccccc3)c3ccccc3)CC2)cc1	u	-13.8%	u	i	u	u
Cc1ccc(-c2ccc3c(c2)O[C@H](CN(C)Cc2cncnc2)[C@@H](C)CN([C@H](C)CO)S3(=O)=O)cc1	u	-7.4%	i	i	-0.3%	23.1µM*
